Assay results: PubChem BioAssay (Tox21)
Inconclusive results are not listed. Active and inactive are the calls of the source. Unless noted, the call rests on the fitted dose curve; in most records, active means well fitted curve in the direction sought with a large enough effect in the repeat runs; inconclusive means weak or mixed curves; inactive means no such curve, though single readings can be large; an effect the other way counts as inactive or inconclusive.

How the values were obtained:
[1] = qHTS assay to identify small molecule antagonists of the thyroid receptor (TR) signaling pathway - cell viability counter screen (AID 743064); further: nearly all actives have a fitted effect of over 50% in size
Outline: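 GH3.TRE-Luc rat pituitary cells carrying a TRE-luciferase reporter were treated with compound plus 1 nM T3 (final) for 23.5 h at 37 °C. Viability was then read in the same wells by CellTiter-Fluor fluorescence after a further 30 min.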

[2] = qHTS assay to identify small molecule antagonists of the thyroid receptor (TR) signaling pathway (AID 743065); further: nearly all actives have a fitted effect of over 55% in size
Outline: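 GH3.TRE-Luc rat pituitary cells carrying two TR response elements driving luciferase were plated for 4 h, given compound plus 1 nM T3 (final), and incubated 23.5 h at 37 C. ONE-Glo luminescence measured reporter inhibition; CellTiter-Fluor fluorescence tracked cytotoxicity.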

[3] = tested on: thyroid hormone receptor (rat, GH3 cells); assay: qHTS assay to identify small molecule agonists of the thyroid receptor (TR) signaling pathway (AID 743066; calls by dose curve)
[4] = target: Estrogen receptor (Homo sapiens) (UniProt P03372); assay: qHTS assay to identify small molecule antagonists of the estrogen receptor alpha (ER-alpha) signaling pathway (AID 743069; active means well fitted curve in the direction sought with a large enough effect in the signal ratio in the repeat runs, not every such curve was filed as active; the % refers to the signal ratio)
Sequence of Estrogen receptor (Homo sapiens) (P03372 whole entry, looked up): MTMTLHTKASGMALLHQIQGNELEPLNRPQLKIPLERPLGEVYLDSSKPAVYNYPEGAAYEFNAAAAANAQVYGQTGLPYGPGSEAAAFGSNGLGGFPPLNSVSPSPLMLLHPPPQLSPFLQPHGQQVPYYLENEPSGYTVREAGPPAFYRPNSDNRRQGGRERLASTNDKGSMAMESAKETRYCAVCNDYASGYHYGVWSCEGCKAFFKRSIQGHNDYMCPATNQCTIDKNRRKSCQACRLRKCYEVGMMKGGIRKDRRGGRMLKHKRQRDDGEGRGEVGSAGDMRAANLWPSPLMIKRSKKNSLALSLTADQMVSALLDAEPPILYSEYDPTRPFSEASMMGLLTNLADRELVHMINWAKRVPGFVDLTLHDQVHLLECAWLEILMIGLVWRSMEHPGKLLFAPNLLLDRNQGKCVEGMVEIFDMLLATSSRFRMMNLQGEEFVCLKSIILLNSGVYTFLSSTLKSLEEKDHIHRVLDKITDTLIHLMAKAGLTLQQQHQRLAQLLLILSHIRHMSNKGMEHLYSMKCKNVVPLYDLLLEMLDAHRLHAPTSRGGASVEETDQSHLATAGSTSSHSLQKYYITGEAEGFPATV
Outline: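 A 17beta-estradiol challenge was applied right after compound transfer to ER-alpha-UAS-bla HEK293 cells previously kept in charcoal-stripped serum. Plates stood 18 hr at 37C and 5% CO2; fluorescence was read following 2 hr FRET substrate loading at room temperature.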

[5] = qHTS assay to identify small molecule antagonists of the estrogen receptor alpha (ER-alpha) signaling pathway - cell viability counter screen (AID 743074; calls by dose curve;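 further: HEK293 cells carrying ER-alpha-UAS-bla reporter stimulated with 17beta-estradiol; nearly all actives have a fitted effect of over 45% in size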)
[6] = target: Estrogen receptor (Homo sapiens) (UniProt P03372); assay: qHTS assay to identify small molecule agonists of the estrogen receptor alpha (ER-alpha) signaling pathway (AID 743075; calls by dose curve;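 further: HEK293 GripTite cells with ER-alpha and UAS-driven beta-lactamase reporter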)
[7] = target: Estrogen receptor (Homo sapiens) (UniProt P03372); assay: qHTS assay to identify small molecule agonists of the estrogen receptor alpha (ER-alpha) signaling pathway using the BG1 cell line (AID 743079); details: BG1Luc4E2 cells, ERE-luciferase agonist, 22 h; activation: at 70.3 µM (top of the series); further: nearly all actives have a fitted effect of over 20% in size
[8] = qHTS assay to identify small molecule antagonists of the estrogen receptor alpha (ER-alpha) signaling pathway using the BG1 cell line (AID 743080; calls by dose curve;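 further: BG1 cells stimulated with 17beta-estradiol alongside compound; nearly all actives have a fitted effect of over 25% in size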)
Outline: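 Quantitative HTS on the Tox21 10K library: BG1 cells with endogenous ER-alpha and ERE-luciferase reporter, 17beta-estradiol stimulation, 21.5 h compound exposure, luminescence endpoint with parallel fluorescence cytotoxicity counter-read.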

[9] = qHTS assay to identify small molecule antagonists of the estrogen receptor alpha (ER-alpha) signaling pathway using the BG1 cell line - cell viability counter screen (AID 743081);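 further: compound given together with 17beta-estradiol as the ER stimulus; nearly all actives have a fitted effect of over 45% in size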
[10] = target: Aromatase (Homo sapiens) (UniProt P11511); assay: qHTS assay to identify aromatase inhibitors (AID 743083); further: nearly all actives have a fitted effect of over 55% in size
Sequence of Aromatase (Homo sapiens) (P11511 whole entry, looked up): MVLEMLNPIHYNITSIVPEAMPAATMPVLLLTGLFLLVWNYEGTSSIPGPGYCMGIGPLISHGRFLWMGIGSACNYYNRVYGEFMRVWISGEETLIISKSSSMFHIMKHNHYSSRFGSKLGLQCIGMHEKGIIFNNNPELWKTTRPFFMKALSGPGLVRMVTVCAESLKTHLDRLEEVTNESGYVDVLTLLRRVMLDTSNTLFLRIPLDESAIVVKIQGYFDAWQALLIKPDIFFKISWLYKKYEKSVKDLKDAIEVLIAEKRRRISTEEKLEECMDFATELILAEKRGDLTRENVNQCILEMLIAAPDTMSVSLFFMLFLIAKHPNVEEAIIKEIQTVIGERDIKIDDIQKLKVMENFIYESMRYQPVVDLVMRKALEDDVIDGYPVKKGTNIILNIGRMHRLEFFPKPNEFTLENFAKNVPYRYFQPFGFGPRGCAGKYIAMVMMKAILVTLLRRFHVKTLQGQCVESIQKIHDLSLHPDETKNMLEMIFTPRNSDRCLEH

[11] = qHTS assay to identify aromatase inhibitors - cell viability counter screen (AID 743084);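 further: cells stimulated with testosterone during compound exposure; nearly all actives have a fitted effect of over 55% in size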
[12] = target: Aryl hydrocarbon receptor (Homo sapiens) (UniProt P35869); assay: qHTS assay to identify small molecule that activate the aryl hydrocarbon receptor (AhR) signaling pathway (AID 743085);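 further: HG2L7.5c1 human HepG2 liver cells with stably integrated DRE-driven firefly reporter; nearly all actives have a fitted effect of over 15% in size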
Sequence of Aryl hydrocarbon receptor (Homo sapiens) (P35869 whole entry, looked up): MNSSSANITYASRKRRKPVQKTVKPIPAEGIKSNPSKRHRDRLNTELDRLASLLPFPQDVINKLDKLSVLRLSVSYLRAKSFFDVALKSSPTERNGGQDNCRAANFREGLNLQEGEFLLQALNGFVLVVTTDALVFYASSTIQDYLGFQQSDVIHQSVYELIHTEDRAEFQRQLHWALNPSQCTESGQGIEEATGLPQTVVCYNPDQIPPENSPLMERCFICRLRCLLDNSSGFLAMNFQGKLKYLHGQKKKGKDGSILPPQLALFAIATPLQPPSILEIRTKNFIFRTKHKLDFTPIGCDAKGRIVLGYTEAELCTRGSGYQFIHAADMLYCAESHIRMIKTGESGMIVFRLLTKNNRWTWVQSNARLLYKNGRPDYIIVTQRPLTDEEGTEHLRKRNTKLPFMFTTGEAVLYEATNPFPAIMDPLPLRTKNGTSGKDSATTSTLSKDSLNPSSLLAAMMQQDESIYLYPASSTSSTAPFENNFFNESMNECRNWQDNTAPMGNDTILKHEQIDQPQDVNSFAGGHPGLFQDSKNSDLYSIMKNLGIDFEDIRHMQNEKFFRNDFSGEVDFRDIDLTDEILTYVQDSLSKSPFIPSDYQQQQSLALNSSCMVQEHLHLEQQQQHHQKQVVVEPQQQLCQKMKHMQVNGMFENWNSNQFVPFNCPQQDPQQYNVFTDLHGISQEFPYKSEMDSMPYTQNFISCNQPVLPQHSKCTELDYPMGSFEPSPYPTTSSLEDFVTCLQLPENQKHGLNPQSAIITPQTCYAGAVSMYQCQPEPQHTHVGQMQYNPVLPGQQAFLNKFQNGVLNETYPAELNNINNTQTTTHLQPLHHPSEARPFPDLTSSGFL
Outline: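 HepG2 cells (HG2L7.5c1) stably carrying a firefly luciferase reporter driven by 20 dioxin responsive elements were exposed to compound for 24 h at 37C after a 5 h settling period; luminescence rise (ONE-Glo) indicated activation.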

[13] = qHTS assay to identify small molecule that activate the aryl hydrocarbon receptor (AhR) signaling pathway - cell viability counter screen (AID 743086);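 further: HepG2 liver cells carrying the AhR DRE luciferase reporter; nearly all actives have a fitted effect of over 45% in size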
Outline: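 HepG2-AhR-luc (HG2L7.5c1) cells, 4000/well, were preincubated 5 h at 37C, exposed to compound in qHTS format for 24 hr at 37C, then given CellTiter-Fluor for 30 min; viability was read as fluorescence in the reporter wells.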

[14] = target: Peroxisome proliferator-activated receptor gamma (Homo sapiens) (UniProt P37231); assay: qHTS assay to identify small molecule agonists of the peroxisome proliferator-activated receptor gamma (PPARg) signaling pathway (AID 743094; active means well fitted activation curve with a large enough effect in the signal ratio in the repeat runs, not every such curve was filed as active; the % refers to the signal ratio)
Sequence of Peroxisome proliferator-activated receptor gamma (Homo sapiens) (P37231 whole entry, looked up): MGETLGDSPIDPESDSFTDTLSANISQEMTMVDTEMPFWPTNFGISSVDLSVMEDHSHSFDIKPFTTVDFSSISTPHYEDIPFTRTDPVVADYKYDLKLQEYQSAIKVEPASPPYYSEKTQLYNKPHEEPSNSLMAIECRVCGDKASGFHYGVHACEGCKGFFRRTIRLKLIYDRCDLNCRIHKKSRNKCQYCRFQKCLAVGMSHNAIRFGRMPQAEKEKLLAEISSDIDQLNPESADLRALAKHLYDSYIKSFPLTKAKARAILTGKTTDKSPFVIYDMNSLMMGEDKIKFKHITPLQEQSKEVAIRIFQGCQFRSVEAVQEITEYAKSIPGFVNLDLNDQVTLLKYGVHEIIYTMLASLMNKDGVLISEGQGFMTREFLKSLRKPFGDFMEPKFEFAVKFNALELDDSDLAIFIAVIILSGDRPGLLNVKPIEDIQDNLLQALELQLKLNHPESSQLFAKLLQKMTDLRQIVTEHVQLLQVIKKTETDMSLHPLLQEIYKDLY
Outline: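 Agonism was assessed in a beta-lactamase reporter system, HEK293H cells with a stably integrated UAS-bla construct under PPARg control; the 17 h treatment at 37C preceded a 1 h room-temperature FRET substrate read.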

[15] = target: Peroxisome proliferator-activated receptor gamma (Homo sapiens) (UniProt P37231); assay: qHTS assay to identify small molecule antagonists of the peroxisome proliferator-activated receptor gamma (PPARg) signaling pathway (AID 743191; calls by dose curve; further: nearly all actives have a fitted effect of over 30% in size)
Outline: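 GeneBLAzer PPARg UAS-bla HEK293H cells carrying a UAS-driven beta-lactamase reporter were plated at 3000 cells/well, preincubated 5 h at 37C, then given compound for 17 h at 37C; LiveBLAzer B/G FRET substrate was read after 1 h at room temperature.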

[16] = qHTS assay to identify small molecule antagonists of the peroxisome proliferator-activated receptor gamma (PPARg) signaling pathway - cell viability counter screen (AID 743194); further: nearly all actives have a fitted effect of over 55% in size
Outline: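 PPARg-UAS-bla HEK293H cells were plated, rested 5 h at 37 C, then treated with compounds plus rosiglitazone (50 nM final) for 17 h at 37 C; viability was then read by CellTiter-Glo luminescence after 30 min at room temperature.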

[17] = qHTS assay for small molecule agonists of the antioxidant response element (ARE) signaling pathway (AID 743202; active means well fitted activation curve with a large enough effect in the signal ratio in the repeat runs, not every such curve was filed as active; the % refers to the signal ratio)
Outline: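 Following a 16 h, 37 C exposure of reporter HepG2 cells (ARE-driven beta-lactamase, 2,000 cells/well) to compounds, FRET substrate was applied for 2 h at room temperature and fluorescence intensity recorded.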

[18] = qHTS assay for small molecule agonists of the antioxidant response element (ARE) signaling pathway - cell viability counter screen (AID 743203; calls by dose curve; further: nearly all actives have a fitted effect of over 55% in size)
Outline: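 ATP content via CellTiter-Glo luminescence served as the viability measure. Cells: ARE-bla HepG2, 2,000 per well. Exposure: 16 hrs, 37C/5% CO2.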

[19] = qHTS assay for small molecule activators of the heat shock response signaling pathway - cell viability counter screen (AID 743209); further: nearly all actives have a fitted effect of over 50% in size
Outline: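 Compounds dissolved in DMSO were added to overnight-plated HSE-bla HeLa cells and left 5 h at 37 C. Cell viability was quantified by luminescence using CellTiter-Glo.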

[20] = qHTS assay for small molecule activators of the heat shock response signaling pathway (AID 743210; active means well fitted activation curve with a large enough effect in the signal ratio in the repeat runs, with a control signal flat, not every such curve was filed as active; the % refers to the signal ratio)
Outline: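 Heat shock element–beta-lactamase HeLa reporter cells; qHTS with compounds for 5 h at 37 C; detection by FRET substrate fluorescence after 2.5 h at RT.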

Measured: Potency

ON(Cc1ccccc1)Cc1ccccc1
not listed: [19] | [20]
inactive: all other assays above

O=C(O)c1cccc(O)c1
inactive: all assays above

O=C1NCCN1
not listed: [19] | [20]
inactive: all other assays above

CC(CCO)CCc1ccccc1 (stereo not given)
not listed: [16] | [17] | [18]
inactive: all other assays above

CCN(CC)CCNC(=O)c1ccc(NC(C)=O)cc1
inactive: all assays above

COC(=O)[C@@H]1CC2=CC(=O)CC[C@]2(C)[C@@]23O[C@@H]2C[C@@]2(C)[C@@H](CC[C@@]24CCC(=O)O4)[C@H]13
not listed: [15]
inactive: all other assays above

CC1=C(C=O)C(C)(C)CCC1
not listed: [16] | [17]
inactive: all other assays above
